In the supplement of paper PMC10849652:
About 8,800 targets were measured; listed, in parts, are those with a hit and a random draw of the rest. About 0.5% of all pairs of compound and target were hits.

Assays:
Assay in all cases: log2 fold change, soluble protein after heating vs DMSO (PISA); higher = thermal stabilisation; K562 lysate, 10 uM; active = over 0.2 and 3.5 SD of the protein, either way, in both replicates (recomputed)
alvocidib = compound: CN1CC[C@H](c2c(O)cc(O)c3c(=O)cc(-c4ccccc4Cl)oc23)[C@H](O)C1 [alvocidib]
Procedure, shortened: (§1)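 Quantification was by TMTpro 16plex LC-MS/MS with equalised channel sums, applied to the supernatant after 21,000xg for 90 min. Samples were crude K562 extract at 1 mg/mL protein in PBS pH 7.4 with 1 mM MgCl2, treated with 10 μM compound for 30 min, heated for 3 min across 48°C-58°C, pooled and brought to 0.5% NP-40 at 4°C. Values are log-two fold changes in thermal stability relative to solvent controls, from duplicates.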

Tubastatin A = compound: CN1CCc2c(c3ccccc3n2Cc2ccc(C(=O)NO)cc2)C1 [Tubastatin A]
Procedure, shortened: as §1

[1] = compound: CNC(=O)C1=CC=CC=C1NC2=NC(=NC=C2Cl)NC3=C(C=C(C=C3)N4CCOCC4)OC
Procedure, shortened: as §1

defactinib = compound: CNC(=O)c1ccc(Nc2ncc(C(F)(F)F)c(NCc3nccnc3N(C)S(C)(=O)=O)n2)cc1 [defactinib]
Procedure, shortened: as §1

[2] = compound: CNc1nc(-c2ccc3c(N)n[nH]c3c2)cc(N2C[C@@H](C(=O)NC3CCCCC3)CC[C@H]2C)n1
Procedure, shortened: as §1

encorafenib = compound: COC(=O)N[C@@H](C)CNc1nccc(-c2cn(C(C)C)nc2-c2cc(Cl)cc(NS(C)(=O)=O)c2F)n1 [encorafenib]
Procedure, shortened: as §1

[3] = compound: COC(=O)[C@H](CCSC)NC(=O)C1=C(C=C(C=C1)NC[C@H](CS)N)C2=CC=CC=C2
Procedure, shortened: as §1

alisertib = compound: COc1cc(Nc2ncc3c(n2)-c2ccc(Cl)cc2C(c2c(F)cccc2OC)=NC3)ccc1C(=O)O [alisertib]
Procedure, shortened: as §1

[4] = compound: COc1cc2nc(-c3cc(F)ccc3O)nc(N[C@@H]3CNC[C@H]3C(C)(C)O)c2cc1OC
Procedure, shortened: as §1

gefitinib = compound: COc1cc2ncnc(Nc3ccc(F)c(Cl)c3)c2cc1OCCCN1CCOCC1 [gefitinib]
Procedure, shortened: as §1

lapatinib = compound: CS(=O)(=O)CCNCc1ccc(-c2ccc3ncnc(Nc4ccc(OCc5cccc(F)c5)c(Cl)c4)c3c2)o1 [lapatinib]
Procedure, shortened: as §1

pictilisib = compound: CS(=O)(=O)N1CCN(Cc2cc3nc(-c4cccc5[nH]ncc45)nc(N4CCOCC4)c3s2)CC1 [pictilisib]
Procedure, shortened: as §1

crizotinib = compound: C[C@@H](Oc1cc(-c2cnn(C3CCNCC3)c2)cnc1N)c1c(Cl)ccc(F)c1Cl [crizotinib]
Procedure, shortened: as §1

[5] = compound: C[C@H](C1=CC=C(C=C1)C(=O)NC2=C3C=CNC3=NC=C2)N
Procedure, shortened: as §1

duvelisib = compound: C[C@H](Nc1ncnc2nc[nH]c12)c1cc2cccc(Cl)c2c(=O)n1-c1ccccc1 [duvelisib]
Procedure, shortened: as §1

gandotinib = compound: Cc1cc(Nc2cc(CN3CCOCC3)c3nc(C)c(Cc4ccc(Cl)cc4F)n3n2)n[nH]1 [gandotinib]
Procedure, shortened: as §1

tozasertib = compound: Cc1cc(Nc2cc(N3CCN(C)CC3)nc(Sc3ccc(NC(=O)C4CC4)cc3)n2)n[nH]1 [tozasertib]
Procedure, shortened: as §1

doramapimod = compound: Cc1ccc(-n2nc(C(C)(C)C)cc2NC(=O)Nc2ccc(OCCN3CCOCC3)c3ccccc23)cc1 [doramapimod]
Procedure, shortened: as §1

bafetinib = compound: Cc1ccc(NC(=O)c2ccc(CN3CC[C@H](N(C)C)C3)c(C(F)(F)F)c2)cc1Nc1nccc(-c2cncnc2)n1 [bafetinib]
Procedure, shortened: as §1

[6] = compound: Cc1cccc(CC(=O)N2CCc3c2ccc(-c2cn(C)c4ncnc(N)c24)c3F)n1
Procedure, shortened: as §1

Measured: log2 fold change

FUBP3 (UniProt Q96I24)
inactive: alvocidib 0.008 | Tubastatin A -0.101 | [1] -0.033 | defactinib 0.005 | [2] -0.05 | encorafenib 0.065 | [3] -0.146 | alisertib 0.048 | [4] 0.001 | gefitinib -0.033 | lapatinib 0.02 | pictilisib -0.109 | crizotinib 0.005 | [5] 0.036 | duvelisib -0.022 | gandotinib 0.019 | tozasertib 0.033 | doramapimod -0.034 | bafetinib -0.055 | [6] -0.05

EGLN1 (UniProt Q9GZT9)
inactive: alvocidib -0.017 | Tubastatin A -0.088 | [1] 0.025 | defactinib 0.033 | [2] -0.026 | encorafenib 0 | [3] 0.091 | alisertib 0.009 | [4] 0.022 | gefitinib -0.003 | lapatinib -0.075 | pictilisib 0.031 | crizotinib -0.018 | [5] 0.037 | duvelisib 0.199 | gandotinib -0.036 | tozasertib 0.034 | doramapimod 0.006 | bafetinib 0.001 | [6] -0.055

GABPB1 (UniProt Q06547)
inactive: alvocidib 0.181 | Tubastatin A -0.001 | [1] -0.028 | defactinib 0.005 | [2] 0 | encorafenib 0.036 | [3] 0.097 | alisertib -0.016 | [4] -0.043 | gefitinib 0.024 | lapatinib -0.042 | pictilisib -0.052 | crizotinib 0.021 | [5] 0.192 | duvelisib 0.018 | gandotinib -0.194 | tozasertib -0.004 | doramapimod 0.026 | bafetinib -0.071 | [6] -0.082

DST (UniProt Q03001)
inactive: alvocidib -0.047 | Tubastatin A 0.033 | [1] -0.003 | defactinib -0.094 | [2] 0.114 | encorafenib 0.018 | [3] 0.048 | alisertib 0.003 | [4] 0.033 | gefitinib 0.046 | lapatinib -0.019 | pictilisib 0.015 | crizotinib -0.02 | [5] -0.17 | duvelisib 0.018 | gandotinib 0.101 | tozasertib 0.024 | doramapimod 0.023 | bafetinib -0.137 | [6] 0.246

EMP3 (UniProt P54852)
Sequence of UniProt P54852 (P54852 whole entry, looked up): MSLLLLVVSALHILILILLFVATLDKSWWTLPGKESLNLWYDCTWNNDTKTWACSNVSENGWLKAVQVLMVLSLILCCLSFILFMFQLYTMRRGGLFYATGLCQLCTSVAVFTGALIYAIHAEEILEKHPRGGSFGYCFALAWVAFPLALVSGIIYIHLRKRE
inactive: alvocidib -0.227 | Tubastatin A -0.021 | [1] 0.067 | defactinib 0.009 | [2] 0.056 | encorafenib -0.016 | [3] 0.022 | alisertib 0.053 | [4] 0.052 | gefitinib -0.071 | lapatinib 0 | pictilisib -0.03 | crizotinib -0.002 | duvelisib 0 | tozasertib -0.078 | doramapimod 0.029 | bafetinib -0.019
active: [5] -0.763 | gandotinib 0.351 | [6] 0.329

DSN1 (UniProt Q9H410)
Sequence of UniProt Q9H410 (Q9H410 whole entry, looked up): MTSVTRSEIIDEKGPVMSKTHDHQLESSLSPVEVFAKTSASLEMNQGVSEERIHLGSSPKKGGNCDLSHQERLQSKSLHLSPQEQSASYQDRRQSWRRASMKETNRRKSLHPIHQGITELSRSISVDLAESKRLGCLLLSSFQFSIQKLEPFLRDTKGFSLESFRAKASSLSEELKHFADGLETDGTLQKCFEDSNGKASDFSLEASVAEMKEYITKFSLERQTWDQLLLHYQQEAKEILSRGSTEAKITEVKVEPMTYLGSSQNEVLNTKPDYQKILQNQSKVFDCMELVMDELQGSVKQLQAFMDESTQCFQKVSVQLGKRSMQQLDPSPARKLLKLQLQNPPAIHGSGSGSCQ
inactive: alvocidib -0.046 | Tubastatin A -0.087 | [1] 0.076 | defactinib 0.059 | [2] 0.04 | encorafenib 0.006 | [3] 0.107 | alisertib -0.005 | [4] 0.004 | gefitinib 0 | lapatinib 0.009 | pictilisib -0.027 | crizotinib -0.016 | [5] -0.051 | duvelisib 0.004 | gandotinib 0.008 | tozasertib 0.015 | doramapimod -0.037 | bafetinib -0.026 | [6] 0.021

EXOC5 (UniProt O00471)
Sequence of UniProt O00471 (O00471 whole entry, looked up): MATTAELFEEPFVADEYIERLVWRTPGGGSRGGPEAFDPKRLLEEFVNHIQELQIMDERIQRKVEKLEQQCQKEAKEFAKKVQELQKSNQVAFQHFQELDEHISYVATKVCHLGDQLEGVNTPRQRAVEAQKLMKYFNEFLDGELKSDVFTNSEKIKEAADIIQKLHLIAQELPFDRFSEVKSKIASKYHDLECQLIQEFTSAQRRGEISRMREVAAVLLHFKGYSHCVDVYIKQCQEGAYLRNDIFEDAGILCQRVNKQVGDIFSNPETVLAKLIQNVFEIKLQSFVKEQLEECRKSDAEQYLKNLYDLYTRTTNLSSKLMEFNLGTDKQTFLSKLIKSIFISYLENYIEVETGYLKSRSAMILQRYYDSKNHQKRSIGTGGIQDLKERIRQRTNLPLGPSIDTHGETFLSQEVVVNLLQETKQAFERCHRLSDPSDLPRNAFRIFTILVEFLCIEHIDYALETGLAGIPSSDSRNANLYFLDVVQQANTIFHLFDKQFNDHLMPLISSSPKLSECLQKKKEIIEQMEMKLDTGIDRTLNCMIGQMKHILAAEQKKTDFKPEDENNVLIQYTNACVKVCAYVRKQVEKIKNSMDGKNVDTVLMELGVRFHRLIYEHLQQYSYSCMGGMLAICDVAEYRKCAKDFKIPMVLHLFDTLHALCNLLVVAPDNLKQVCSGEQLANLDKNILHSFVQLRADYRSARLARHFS
inactive: alvocidib 0.004 | Tubastatin A -0.064 | [1] -0.011 | defactinib 0.007 | [2] -0.07 | encorafenib 0.029 | [3] -0.102 | alisertib 0.029 | [4] -0.025 | gefitinib 0.002 | lapatinib -0.012 | pictilisib 0.017 | crizotinib -0.067 | [5] 0.055 | duvelisib -0.027 | gandotinib -0.202 | tozasertib 0.025 | doramapimod 0.027 | bafetinib -0.033 | [6] 0.003

GAPVD1 isoform 6 (UniProt Q14C86)
Sequence of UniProt Q14C86 (Q14C86 whole entry, looked up): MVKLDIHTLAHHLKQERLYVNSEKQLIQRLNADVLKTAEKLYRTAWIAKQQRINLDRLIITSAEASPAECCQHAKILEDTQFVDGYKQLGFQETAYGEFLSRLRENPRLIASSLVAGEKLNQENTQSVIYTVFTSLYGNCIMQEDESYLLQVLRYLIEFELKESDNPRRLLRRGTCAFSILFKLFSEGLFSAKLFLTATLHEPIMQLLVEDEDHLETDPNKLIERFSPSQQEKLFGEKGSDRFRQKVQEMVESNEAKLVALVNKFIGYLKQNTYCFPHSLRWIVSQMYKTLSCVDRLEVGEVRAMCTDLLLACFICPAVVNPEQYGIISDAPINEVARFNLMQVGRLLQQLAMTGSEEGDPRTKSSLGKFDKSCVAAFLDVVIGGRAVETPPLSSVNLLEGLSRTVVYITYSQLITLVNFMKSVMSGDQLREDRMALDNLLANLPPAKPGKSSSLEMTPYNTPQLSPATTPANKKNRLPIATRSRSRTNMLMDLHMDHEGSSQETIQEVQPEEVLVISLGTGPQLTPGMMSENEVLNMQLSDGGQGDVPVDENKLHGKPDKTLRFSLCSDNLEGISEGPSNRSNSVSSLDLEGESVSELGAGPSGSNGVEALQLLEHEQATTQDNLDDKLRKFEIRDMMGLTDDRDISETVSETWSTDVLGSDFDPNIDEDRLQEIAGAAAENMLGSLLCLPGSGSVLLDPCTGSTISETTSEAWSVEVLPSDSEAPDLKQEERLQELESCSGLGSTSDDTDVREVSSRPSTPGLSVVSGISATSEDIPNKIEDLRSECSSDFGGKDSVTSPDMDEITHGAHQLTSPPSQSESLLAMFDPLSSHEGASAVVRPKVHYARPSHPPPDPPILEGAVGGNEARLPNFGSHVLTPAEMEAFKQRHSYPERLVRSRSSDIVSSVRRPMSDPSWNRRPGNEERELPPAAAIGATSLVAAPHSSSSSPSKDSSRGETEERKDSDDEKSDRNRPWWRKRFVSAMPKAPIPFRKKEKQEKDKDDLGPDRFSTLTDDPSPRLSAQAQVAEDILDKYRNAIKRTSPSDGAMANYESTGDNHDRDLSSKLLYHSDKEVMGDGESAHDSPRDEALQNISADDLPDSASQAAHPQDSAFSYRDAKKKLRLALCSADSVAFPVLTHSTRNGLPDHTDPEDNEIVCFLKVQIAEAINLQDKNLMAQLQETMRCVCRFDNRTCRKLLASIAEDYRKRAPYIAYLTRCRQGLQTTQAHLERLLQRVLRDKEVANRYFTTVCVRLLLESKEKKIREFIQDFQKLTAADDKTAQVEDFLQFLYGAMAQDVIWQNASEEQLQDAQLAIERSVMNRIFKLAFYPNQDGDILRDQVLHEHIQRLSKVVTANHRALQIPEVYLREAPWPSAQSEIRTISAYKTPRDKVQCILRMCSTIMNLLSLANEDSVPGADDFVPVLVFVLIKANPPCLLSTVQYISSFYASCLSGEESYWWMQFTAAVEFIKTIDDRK
inactive: alvocidib 0.01 | Tubastatin A -0.112 | [1] 0.015 | defactinib 0.018 | [2] -0.04 | encorafenib 0.014 | [3] 0.097 | alisertib 0.005 | [4] -0.017 | gefitinib -0.012 | lapatinib 0 | pictilisib -0.017 | crizotinib -0.023 | [5] 0.054 | duvelisib 0.011 | gandotinib -0.088 | tozasertib -0.002 | doramapimod 0.025 | bafetinib -0.022 | [6] -0.018

FIBP (UniProt O43427)
Sequence of UniProt O43427 (O43427 whole entry, looked up): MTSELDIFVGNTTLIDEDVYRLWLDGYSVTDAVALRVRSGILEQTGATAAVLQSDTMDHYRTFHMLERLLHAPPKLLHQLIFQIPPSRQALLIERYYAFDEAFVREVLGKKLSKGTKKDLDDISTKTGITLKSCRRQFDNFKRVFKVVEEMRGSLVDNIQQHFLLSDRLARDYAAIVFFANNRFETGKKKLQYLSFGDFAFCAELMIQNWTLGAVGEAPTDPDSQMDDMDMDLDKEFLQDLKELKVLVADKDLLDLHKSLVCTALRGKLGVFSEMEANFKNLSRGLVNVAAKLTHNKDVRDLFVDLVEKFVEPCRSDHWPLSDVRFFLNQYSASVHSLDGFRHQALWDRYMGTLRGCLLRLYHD
inactive: alvocidib 0.03 | Tubastatin A 0.003 | [1] 0.05 | defactinib 0.1 | [2] -0.079 | encorafenib 0.036 | [3] 0.094 | alisertib 0.012 | [4] 0.002 | gefitinib -0.005 | lapatinib -0.016 | pictilisib -0.074 | crizotinib -0.08 | [5] 0.003 | duvelisib 0.073 | gandotinib -0.031 | tozasertib 0.05 | doramapimod -0.038 | bafetinib -0.025 | [6] 0.094

EBP (UniProt Q15125)
Sequence of UniProt Q15125 (Q15125 whole entry, looked up): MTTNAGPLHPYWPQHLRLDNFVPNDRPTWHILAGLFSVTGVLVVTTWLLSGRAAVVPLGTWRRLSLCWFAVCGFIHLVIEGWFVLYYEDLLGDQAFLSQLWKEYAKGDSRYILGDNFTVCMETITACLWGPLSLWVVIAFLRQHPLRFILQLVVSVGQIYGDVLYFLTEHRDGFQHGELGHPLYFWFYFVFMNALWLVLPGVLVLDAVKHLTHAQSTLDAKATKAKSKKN
inactive: alvocidib -0.003 | Tubastatin A 0.004 | [1] 0.087 | defactinib 0.028 | encorafenib 0.005 | [3] -0.016 | alisertib -0.036 | [4] 0.048 | gefitinib 0.04 | lapatinib -0.044 | pictilisib -0.004 | crizotinib 0.07 | duvelisib -0.093 | gandotinib 0.1 | tozasertib -0.016 | doramapimod -0.127 | bafetinib -0.011 | [6] 0
active: [2] 0.291 | [5] -0.269

GDPD1 (UniProt Q8N9F7)
Sequence of UniProt Q8N9F7 (Q8N9F7 whole entry, looked up): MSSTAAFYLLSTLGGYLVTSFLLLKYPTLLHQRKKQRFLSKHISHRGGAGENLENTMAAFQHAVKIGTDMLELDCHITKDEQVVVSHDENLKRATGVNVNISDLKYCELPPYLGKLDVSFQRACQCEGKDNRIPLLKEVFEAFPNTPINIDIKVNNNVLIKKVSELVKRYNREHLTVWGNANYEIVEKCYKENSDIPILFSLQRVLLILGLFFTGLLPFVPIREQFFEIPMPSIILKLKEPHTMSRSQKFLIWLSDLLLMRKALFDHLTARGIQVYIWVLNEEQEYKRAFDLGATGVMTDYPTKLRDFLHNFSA
active: [3] -0.272
inactive: alvocidib 0 | Tubastatin A -0.023 | [1] 0.006 | defactinib -0.03 | [2] 0.046 | encorafenib 0.059 | alisertib -0.018 | [4] -0.027 | gefitinib -0.035 | lapatinib 0.03 | pictilisib -0.042 | crizotinib -0.157 | [5] 0.001 | duvelisib 0.049 | gandotinib 0.164 | tozasertib -0.029 | doramapimod 0.027 | bafetinib 0.022 | [6] 0.007

GALK1 isoform 2 (UniProt P51570)
Sequence of UniProt P51570 (P51570 whole entry, looked up): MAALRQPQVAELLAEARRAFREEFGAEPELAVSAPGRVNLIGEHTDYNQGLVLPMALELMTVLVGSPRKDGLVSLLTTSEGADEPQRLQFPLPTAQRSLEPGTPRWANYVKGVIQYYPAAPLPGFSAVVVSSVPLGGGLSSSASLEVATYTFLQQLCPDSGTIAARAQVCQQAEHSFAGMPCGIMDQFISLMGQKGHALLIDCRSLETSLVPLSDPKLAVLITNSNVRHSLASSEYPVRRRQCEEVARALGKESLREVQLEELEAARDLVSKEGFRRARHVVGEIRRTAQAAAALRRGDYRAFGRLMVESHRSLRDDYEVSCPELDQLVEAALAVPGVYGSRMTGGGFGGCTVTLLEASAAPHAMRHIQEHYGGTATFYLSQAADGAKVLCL
inactive: alvocidib 0.035 | Tubastatin A -0.132 | [1] -0.005 | defactinib -0.002 | [2] 0 | encorafenib 0.02 | [3] -0.171 | alisertib 0.054 | [4] -0.016 | gefitinib 0.034 | lapatinib -0.002 | pictilisib -0.02 | crizotinib -0.015 | [5] 0.092 | duvelisib -0.028 | gandotinib -0.098 | tozasertib 0.03 | doramapimod 0.039 | bafetinib -0.007 | [6] -0.013

FADS3 (UniProt Q9Y5Q0)
Sequence of UniProt Q9Y5Q0 (Q9Y5Q0 whole entry, looked up): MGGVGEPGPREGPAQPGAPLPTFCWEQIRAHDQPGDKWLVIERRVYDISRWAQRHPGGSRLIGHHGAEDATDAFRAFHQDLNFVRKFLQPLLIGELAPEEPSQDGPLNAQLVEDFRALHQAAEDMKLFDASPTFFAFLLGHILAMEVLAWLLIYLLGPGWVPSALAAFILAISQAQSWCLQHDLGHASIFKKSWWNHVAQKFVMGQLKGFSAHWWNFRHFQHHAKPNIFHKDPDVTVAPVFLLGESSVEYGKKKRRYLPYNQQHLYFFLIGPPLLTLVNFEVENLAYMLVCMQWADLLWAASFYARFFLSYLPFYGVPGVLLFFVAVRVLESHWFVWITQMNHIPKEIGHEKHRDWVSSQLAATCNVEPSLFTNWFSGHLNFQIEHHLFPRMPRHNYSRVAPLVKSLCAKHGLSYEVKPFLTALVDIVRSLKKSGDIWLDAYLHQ
inactive: alvocidib -0.051 | Tubastatin A 0.1 | [1] -0.047 | defactinib 0.198 | [2] -0.08 | encorafenib 0.097 | [3] 0.096 | alisertib 0 | [4] 0 | gefitinib 0.063 | lapatinib 0.13 | pictilisib -0.014 | crizotinib -0.065 | [5] -0.322 | duvelisib -0.09 | gandotinib 0 | tozasertib 0.079 | doramapimod -0.001 | bafetinib -0.131 | [6] -0.309

EPB41, A0A2R8Y6D0
inactive: alvocidib -0.015 | Tubastatin A -0.033 | [1] 0.114 | defactinib 0.098 | [2] -0.178 | encorafenib 0.029 | [3] 0.052 | alisertib 0.165 | [4] -0.014 | gefitinib 0.407 | lapatinib 0.008 | pictilisib -0.14 | crizotinib -0.085 | [5] -0.037 | duvelisib -0.086 | gandotinib 0.031 | tozasertib 0.068 | doramapimod -0.051 | bafetinib -0.031 | [6] -0.003

EXOC6 (UniProt Q8TAG9)
inactive: alvocidib -0.014 | Tubastatin A -0.092 | [1] 0.013 | defactinib 0.008 | [2] -0.017 | encorafenib 0.015 | [3] 0.039 | alisertib 0.007 | [4] 0.016 | gefitinib 0.003 | lapatinib -0.017 | pictilisib -0.04 | crizotinib -0.121 | [5] -0.013 | duvelisib 0 | gandotinib -0.166 | tozasertib 0.029 | doramapimod 0.004 | bafetinib -0.059 | [6] 0.033

FAM114A2 (UniProt Q9NRY5)
Sequence of UniProt Q9NRY5 (Q9NRY5 whole entry, looked up): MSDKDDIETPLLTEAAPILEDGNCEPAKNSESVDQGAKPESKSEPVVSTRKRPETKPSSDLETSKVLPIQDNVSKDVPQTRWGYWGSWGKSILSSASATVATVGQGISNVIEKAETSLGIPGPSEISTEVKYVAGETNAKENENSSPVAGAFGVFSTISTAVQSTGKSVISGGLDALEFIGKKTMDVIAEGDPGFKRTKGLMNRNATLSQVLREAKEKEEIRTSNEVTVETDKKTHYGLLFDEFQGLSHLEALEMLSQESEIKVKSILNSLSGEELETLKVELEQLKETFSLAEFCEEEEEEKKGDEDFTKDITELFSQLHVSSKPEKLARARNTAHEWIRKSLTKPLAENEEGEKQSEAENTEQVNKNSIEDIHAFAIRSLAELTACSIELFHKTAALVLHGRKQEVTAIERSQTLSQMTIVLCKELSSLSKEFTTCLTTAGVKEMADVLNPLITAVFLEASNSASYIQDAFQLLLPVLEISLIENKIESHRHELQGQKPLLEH
active: gandotinib 0.449
inactive: alvocidib 0.021 | Tubastatin A 0.134 | [1] 0 | defactinib 0.032 | [2] 0.037 | encorafenib 0.219 | [3] 0.027 | alisertib 0.127 | [4] 0.118 | gefitinib 0.073 | lapatinib 0.106 | pictilisib -0.013 | crizotinib 0.013 | [5] -0.023 | duvelisib 0.011 | tozasertib -0.108 | doramapimod -0.011 | bafetinib -0.121 | [6] 0.196
